Test results reported in the supplement of paper PMC10849652.
Targets with a hit are over-represented here; the source holds about 8,800 in all. About 0.5% of all pairs of compound and target were hits.

Key:
Assay in all cases: log2 fold change, soluble protein after heating vs DMSO (PISA); higher = thermal stabilisation; K562 lysate, 10 uM; active = over 0.2 and 3.5 SD of the protein, either way, in both replicates (recomputed)
nilotinib = compound: Cc1cn(-c2cc(NC(=O)c3ccc(C)c(Nc4nccc(-c5cccnc5)n4)c3)cc(C(F)(F)F)c2)cn1 [nilotinib]
Procedure, shortened: (§1)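 A 30 min treatment with 10 μM compound was applied to crude K562 extract at 1 mg/mL protein in PBS pH 7.4 with 1 mM MgCl2. Heating for 3 min spanned 48°C-58°C, after which aliquots were pooled, adjusted to 0.5% NP-40 at 4°C and spun at 21,000xg for 90 min. TMTpro 16plex LC-MS/MS of the supernatant, with channel sums equalised, gave values recorded as log-two fold change in thermal stability against solvent controls, from duplicates.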

[1] = compound: Cc1nc(Nc2n[nH]c3c2CN(C(=O)N[C@H](CN(C)C)c2ccccc2)C3(C)C)c2sccc2n1
Procedure, shortened: as §1

dasatinib = compound: Cc1nc(Nc2ncc(C(=O)Nc3c(C)cccc3Cl)s2)cc(N2CCN(CCO)CC2)n1 [dasatinib]
Procedure, shortened: as §1

[2] = compound: Cc1ncc(-c2ccnc(Nc3ccc(S(C)(=O)=O)cc3)n2)n1C(C)C
Procedure, shortened: as §1

[3] = compound: Cn1cc(-c2ccc3c(c2)CCN3C(=O)Cc2cccc(C(F)(F)F)c2)c2c(N)ncnc21
Procedure, shortened: as §1

quisinostat = compound: Cn1cc(CNCC2CCN(c3ncc(C(=O)NO)cn3)CC2)c2ccccc21 [quisinostat]
Procedure, shortened: as §1

tipifarnib = compound: Cn1cncc1[C@@](N)(c1ccc(Cl)cc1)c1ccc2c(c1)c(-c1cccc(Cl)c1)cc(=O)n2C [tipifarnib]
Procedure, shortened: as §1

[4] = compound: NC(=O)Nc1cc(-c2cccc(F)c2)sc1C(=O)N[C@H]1CCCNC1
Procedure, shortened: as §1

[5] = compound: NC(=O)c1cnc(N[C@@H]2CCCC[C@@H]2N)nc1Nc1cccc(-n2nccn2)c1
Procedure, shortened: as §1

[6] = compound: NC1(c2ccc(-c3nc4ccn5c(=O)[nH]nc5c4cc3-c3ccccc3)cc2)CCC1
Procedure, shortened: as §1

[7] = compound: NCC(=O)Nc1ccc(-n2nc(C(F)(F)F)cc2-c2ccc3c(ccc4ccccc43)c2)cc1
Procedure, shortened: as §1

vorinostat = compound: O=C(CCCCCCC(=O)Nc1ccccc1)NO [vorinostat]
Procedure, shortened: as §1

silmitasertib = compound: O=C(O)c1ccc2c(c1)nc(Nc1cccc(Cl)c1)c1ccncc12 [silmitasertib]
Procedure, shortened: as §1

[8] = compound: O=C1NC(=O)C(c2cnc3ccccn23)=C1c1cn2c3c(cc(F)cc13)CN(C(=O)N1CCCCC1)CC2
Procedure, shortened: as §1

entospletinib = compound: c1cn2cc(-c3ccc4cn[nH]c4c3)nc(Nc3ccc(N4CCOCC4)cc3)c2n1 [entospletinib]
Procedure, shortened: as §1

Measured: log2 fold change

GLYR1 (UniProt Q49A26)
inactive: nilotinib 0.082 | [1] 0.02 | dasatinib -0.053 | [2] 0.053 | [3] -0.048 | quisinostat -0.119 | tipifarnib -0.12 | [4] -0.049 | [5] -0.012 | [6] 0.023 | [7] -0.006 | vorinostat -0.033 | silmitasertib -0.022 | [8] -0.007 | entospletinib -0.041

GMIP (UniProt Q9P107)
active: vorinostat -0.302
inactive: nilotinib -0.094 | [1] -0.041 | dasatinib -0.097 | [2] -0.058 | [3] 0.023 | quisinostat -0.012 | tipifarnib -0.017 | [4] 0.034 | [5] -0.025 | [6] -0.022 | [7] -0.018 | silmitasertib 0.058 | [8] 0.021 | entospletinib -0.038

GLB1 (UniProt P16278)
inactive: nilotinib -0.006 | [1] 0.03 | dasatinib -0.026 | [2] 0.023 | [3] 0.003 | quisinostat 0.03 | tipifarnib 0.017 | [4] -0.016 | [5] -0.011 | [6] -0.022 | [7] 0.003 | vorinostat -0.013 | silmitasertib -0.03 | [8] -0.043 | entospletinib -0.018

KCTD20 (UniProt Q7Z5Y7)
inactive: nilotinib 0.054 | [1] -0.021 | dasatinib -0.096 | [2] 0.074 | [3] 0.039 | quisinostat -0.138 | tipifarnib -0.028 | [4] 0.109 | [5] 0.089 | [6] -0.007 | [7] -0.137 | silmitasertib 0.035 | [8] 0.053 | entospletinib 0.091
active: vorinostat -0.323

GTF3C5 isoform 3 (UniProt Q9Y5Q8)
Sequence of UniProt Q9Y5Q8 (Q9Y5Q8 whole entry, looked up): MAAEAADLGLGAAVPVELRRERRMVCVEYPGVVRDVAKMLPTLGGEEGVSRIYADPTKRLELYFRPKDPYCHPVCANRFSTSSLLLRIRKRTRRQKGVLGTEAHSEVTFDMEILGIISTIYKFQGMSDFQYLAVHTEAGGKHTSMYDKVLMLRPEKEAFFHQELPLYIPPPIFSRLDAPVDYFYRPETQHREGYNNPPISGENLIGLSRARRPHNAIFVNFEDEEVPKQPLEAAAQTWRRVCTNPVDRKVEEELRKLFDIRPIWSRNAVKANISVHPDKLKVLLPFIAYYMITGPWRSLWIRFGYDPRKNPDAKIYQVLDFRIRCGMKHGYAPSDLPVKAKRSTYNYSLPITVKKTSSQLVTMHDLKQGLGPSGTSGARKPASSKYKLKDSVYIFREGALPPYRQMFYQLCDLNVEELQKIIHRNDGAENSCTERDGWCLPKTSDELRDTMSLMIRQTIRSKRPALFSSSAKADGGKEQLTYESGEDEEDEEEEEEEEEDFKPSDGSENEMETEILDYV
inactive: nilotinib 0.023 | [1] -0.023 | dasatinib -0.017 | [2] -0.018 | [3] 0.019 | quisinostat -0.063 | tipifarnib -0.004 | [4] 0.05 | [5] -0.006 | [6] 0.005 | [7] 0.002 | silmitasertib 0.016 | [8] 0.04 | entospletinib -0.021
active: vorinostat -0.296

HDAC6 (UniProt Q9UBN7)
active: vorinostat 0.513
inactive: nilotinib 0.078 | [1] -0.016 | dasatinib -0.06 | [2] -0.034 | [3] 0.042 | quisinostat 0.031 | tipifarnib 0.024 | [4] -0.01 | [5] 0.034 | [6] -0.027 | [7] -0.039 | silmitasertib 0.016 | [8] -0.047 | entospletinib 0.007

HMGCS1 (UniProt Q01581)
Sequence of UniProt Q01581 (Q01581 whole entry, looked up): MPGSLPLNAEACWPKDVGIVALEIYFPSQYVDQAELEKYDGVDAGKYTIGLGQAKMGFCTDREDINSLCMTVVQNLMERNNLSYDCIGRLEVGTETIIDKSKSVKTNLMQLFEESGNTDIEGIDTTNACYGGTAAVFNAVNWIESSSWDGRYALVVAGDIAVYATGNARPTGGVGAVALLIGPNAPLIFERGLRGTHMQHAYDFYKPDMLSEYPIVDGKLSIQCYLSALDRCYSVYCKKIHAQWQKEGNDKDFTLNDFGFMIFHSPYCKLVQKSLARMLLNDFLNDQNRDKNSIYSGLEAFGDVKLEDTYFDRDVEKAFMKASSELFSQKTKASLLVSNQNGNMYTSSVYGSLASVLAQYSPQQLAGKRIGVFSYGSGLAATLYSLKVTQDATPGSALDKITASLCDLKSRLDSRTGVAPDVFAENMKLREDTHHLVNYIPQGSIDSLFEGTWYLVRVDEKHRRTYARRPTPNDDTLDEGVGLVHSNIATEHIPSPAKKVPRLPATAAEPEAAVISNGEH
active: vorinostat 0.53
inactive: nilotinib 0.003 | [1] -0.015 | dasatinib 0.02 | [2] 0.012 | [3] -0.005 | quisinostat -0.007 | tipifarnib 0.001 | [4] -0.016 | [5] -0.008 | [6] -0.018 | [7] 0.018 | silmitasertib 0.011 | [8] 0.013 | entospletinib -0.002

HAUS7 isoform 2 (UniProt Q99871)
inactive: nilotinib 0.021 | [1] 0.007 | dasatinib 0.015 | [2] 0.055 | [3] -0.026 | quisinostat -0.037 | tipifarnib -0.011 | [4] 0.063 | [5] 0.024 | [6] -0.047 | [7] -0.091 | silmitasertib -0.029 | [8] -0.026 | entospletinib -0.124
active: vorinostat -0.416

HELQ (UniProt Q8TDG4)
Sequence of UniProt Q8TDG4 (Q8TDG4 whole entry, looked up): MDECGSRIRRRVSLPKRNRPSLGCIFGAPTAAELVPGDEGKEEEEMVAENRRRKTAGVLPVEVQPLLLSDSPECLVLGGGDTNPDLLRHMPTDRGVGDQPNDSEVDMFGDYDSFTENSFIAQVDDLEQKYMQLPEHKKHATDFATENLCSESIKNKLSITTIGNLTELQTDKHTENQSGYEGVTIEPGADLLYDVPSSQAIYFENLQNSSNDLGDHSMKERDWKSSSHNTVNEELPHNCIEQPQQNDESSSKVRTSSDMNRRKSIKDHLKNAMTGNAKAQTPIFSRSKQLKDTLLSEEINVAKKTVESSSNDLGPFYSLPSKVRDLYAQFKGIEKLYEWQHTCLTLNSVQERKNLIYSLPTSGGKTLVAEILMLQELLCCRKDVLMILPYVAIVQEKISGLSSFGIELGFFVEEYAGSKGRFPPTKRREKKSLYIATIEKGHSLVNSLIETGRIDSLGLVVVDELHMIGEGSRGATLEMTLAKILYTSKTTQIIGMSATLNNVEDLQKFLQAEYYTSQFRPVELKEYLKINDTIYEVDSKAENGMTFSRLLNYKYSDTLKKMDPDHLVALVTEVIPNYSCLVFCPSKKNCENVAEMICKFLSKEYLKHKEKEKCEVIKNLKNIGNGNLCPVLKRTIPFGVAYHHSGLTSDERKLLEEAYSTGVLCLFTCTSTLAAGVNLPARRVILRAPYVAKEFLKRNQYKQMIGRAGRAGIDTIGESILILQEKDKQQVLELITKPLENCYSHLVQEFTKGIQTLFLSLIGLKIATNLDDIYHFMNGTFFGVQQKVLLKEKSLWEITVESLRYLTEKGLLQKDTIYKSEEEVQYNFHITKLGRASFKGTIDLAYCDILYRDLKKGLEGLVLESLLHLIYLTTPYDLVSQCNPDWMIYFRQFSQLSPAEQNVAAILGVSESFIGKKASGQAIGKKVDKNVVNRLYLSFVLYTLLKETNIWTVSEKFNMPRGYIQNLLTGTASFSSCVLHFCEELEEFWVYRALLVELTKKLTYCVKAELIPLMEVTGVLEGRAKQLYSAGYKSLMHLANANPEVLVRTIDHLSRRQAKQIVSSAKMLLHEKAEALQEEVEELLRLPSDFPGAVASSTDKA
inactive: dasatinib 0.021 | [2] 0.051 | [3] -0.028 | quisinostat -0.024 | tipifarnib 0.033 | [4] -0.013 | [5] 0.122 | [6] 0.009 | [7] -0.003 | vorinostat 0.001 | silmitasertib 0.076 | [8] 0.017 | entospletinib -0.103
active: nilotinib -0.486 | [1] -0.433

HAUS5 (UniProt O94927)
inactive: nilotinib -0.014 | [1] 0.01 | dasatinib -0.071 | [2] -0.011 | [3] -0.015 | quisinostat -0.11 | tipifarnib 0.006 | [4] 0.079 | [5] 0.004 | [6] -0.02 | [7] 0.031 | silmitasertib 0.045 | [8] -0.015 | entospletinib 0.013
active: vorinostat -0.416

HS1BP3 (UniProt Q53T59)
inactive: nilotinib 0.021 | [1] -0.016 | dasatinib 0.023 | [2] -0.007 | [3] 0 | quisinostat -0.006 | tipifarnib 0.042 | [4] -0.019 | [5] 0.024 | [6] -0.014 | [7] 0.03 | vorinostat 0.139 | silmitasertib -0.038 | [8] -0.027 | entospletinib -0.033

GRK2 (UniProt P25098)
inactive: nilotinib 0.001 | dasatinib -0.058 | [2] 0.01 | [3] 0 | quisinostat 0.034 | tipifarnib -0.001 | [5] 0.043 | [6] -0.027 | [7] -0.055 | silmitasertib 0.066 | [8] -0.026 | entospletinib -0.006
active: [1] 0.393 | [4] 0.397 | vorinostat -0.225

INPP4A (UniProt Q96PE3)
inactive: nilotinib 0.012 | [1] -0.021 | dasatinib 0.028 | [2] 0.005 | [3] 0.123 | quisinostat -0.03 | tipifarnib 0.03 | [4] 0.032 | [5] 0.015 | [6] 0.032 | [7] 0.016 | vorinostat -0.106 | silmitasertib 0.002 | [8] -0.013 | entospletinib 0.006

IFITM3 (UniProt Q01628)
Sequence of UniProt Q01628 (Q01628 whole entry, looked up): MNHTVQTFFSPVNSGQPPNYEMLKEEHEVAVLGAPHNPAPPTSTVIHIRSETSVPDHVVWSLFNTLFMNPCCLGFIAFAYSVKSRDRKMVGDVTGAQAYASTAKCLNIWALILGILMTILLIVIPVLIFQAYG
inactive: nilotinib 0.068 | [1] 0.055 | dasatinib 0.049 | [2] -0.013 | [3] 0.064 | quisinostat -0.069 | tipifarnib -0.136 | [4] -0.044 | [5] -0.133 | [6] -0.051 | [7] -0.02 | vorinostat 0.067 | silmitasertib -0.129 | [8] 0.069 | entospletinib 0.059

INTS5 (UniProt Q6P9B9)
Sequence of UniProt Q6P9B9 (Q6P9B9 whole entry, looked up): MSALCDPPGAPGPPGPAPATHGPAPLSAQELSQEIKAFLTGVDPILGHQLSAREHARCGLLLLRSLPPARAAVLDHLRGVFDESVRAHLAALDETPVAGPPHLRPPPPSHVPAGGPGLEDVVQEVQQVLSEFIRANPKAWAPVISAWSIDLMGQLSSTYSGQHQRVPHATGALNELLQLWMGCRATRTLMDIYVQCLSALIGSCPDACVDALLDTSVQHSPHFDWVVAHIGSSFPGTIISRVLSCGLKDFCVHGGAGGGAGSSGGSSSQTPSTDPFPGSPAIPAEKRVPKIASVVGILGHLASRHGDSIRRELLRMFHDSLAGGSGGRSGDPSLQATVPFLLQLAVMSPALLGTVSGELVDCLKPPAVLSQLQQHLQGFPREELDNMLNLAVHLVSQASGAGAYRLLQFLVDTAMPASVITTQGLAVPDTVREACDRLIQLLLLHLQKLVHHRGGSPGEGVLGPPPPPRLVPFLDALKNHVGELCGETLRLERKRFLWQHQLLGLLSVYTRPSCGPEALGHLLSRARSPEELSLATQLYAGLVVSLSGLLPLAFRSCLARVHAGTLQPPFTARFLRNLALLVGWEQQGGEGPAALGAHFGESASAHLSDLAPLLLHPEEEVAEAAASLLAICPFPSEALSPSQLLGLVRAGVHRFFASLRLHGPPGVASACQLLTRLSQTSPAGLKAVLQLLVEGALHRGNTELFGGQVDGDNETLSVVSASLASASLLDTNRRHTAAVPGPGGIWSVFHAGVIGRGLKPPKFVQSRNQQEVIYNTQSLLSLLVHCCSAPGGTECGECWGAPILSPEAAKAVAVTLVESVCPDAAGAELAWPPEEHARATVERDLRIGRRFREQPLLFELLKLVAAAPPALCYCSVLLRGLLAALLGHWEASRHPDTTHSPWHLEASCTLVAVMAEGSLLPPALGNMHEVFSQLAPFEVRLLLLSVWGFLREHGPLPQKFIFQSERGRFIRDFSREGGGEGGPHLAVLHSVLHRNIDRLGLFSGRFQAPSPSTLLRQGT
inactive: nilotinib 0.11 | [1] -0.093 | dasatinib -0.012 | [2] 0.062 | [3] 0.055 | quisinostat -0.002 | tipifarnib 0.294 | [4] 0.043 | [5] -0.064 | [6] 0.081 | [7] -0.045 | silmitasertib 0.088 | [8] 0.039 | entospletinib 0.093
active: vorinostat -0.56

ITPKA (UniProt P23677)
Sequence of UniProt P23677 (P23677 whole entry, looked up): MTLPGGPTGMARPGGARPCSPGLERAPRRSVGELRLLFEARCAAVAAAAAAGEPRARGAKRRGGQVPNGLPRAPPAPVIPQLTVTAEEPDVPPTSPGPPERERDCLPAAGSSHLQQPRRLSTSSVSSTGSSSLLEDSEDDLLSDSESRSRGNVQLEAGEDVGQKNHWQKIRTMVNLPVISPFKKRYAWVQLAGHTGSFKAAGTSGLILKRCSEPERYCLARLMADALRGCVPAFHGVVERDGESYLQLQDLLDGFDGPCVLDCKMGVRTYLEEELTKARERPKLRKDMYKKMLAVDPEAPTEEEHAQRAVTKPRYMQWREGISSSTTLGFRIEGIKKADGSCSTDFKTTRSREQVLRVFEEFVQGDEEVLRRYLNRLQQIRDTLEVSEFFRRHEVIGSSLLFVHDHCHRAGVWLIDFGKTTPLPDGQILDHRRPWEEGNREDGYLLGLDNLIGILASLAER
inactive: nilotinib -0.005 | [1] 0.045 | dasatinib -0.064 | [2] -0.001 | [3] -0.002 | quisinostat -0.026 | tipifarnib -0.001 | [4] 0.044 | [5] 0.021 | [6] -0.027 | [7] 0.033 | silmitasertib 0.09 | [8] -0.101 | entospletinib 0.081
active: vorinostat -0.36

HAUS3 (UniProt Q68CZ6)
Sequence of UniProt Q68CZ6 (Q68CZ6 whole entry, looked up): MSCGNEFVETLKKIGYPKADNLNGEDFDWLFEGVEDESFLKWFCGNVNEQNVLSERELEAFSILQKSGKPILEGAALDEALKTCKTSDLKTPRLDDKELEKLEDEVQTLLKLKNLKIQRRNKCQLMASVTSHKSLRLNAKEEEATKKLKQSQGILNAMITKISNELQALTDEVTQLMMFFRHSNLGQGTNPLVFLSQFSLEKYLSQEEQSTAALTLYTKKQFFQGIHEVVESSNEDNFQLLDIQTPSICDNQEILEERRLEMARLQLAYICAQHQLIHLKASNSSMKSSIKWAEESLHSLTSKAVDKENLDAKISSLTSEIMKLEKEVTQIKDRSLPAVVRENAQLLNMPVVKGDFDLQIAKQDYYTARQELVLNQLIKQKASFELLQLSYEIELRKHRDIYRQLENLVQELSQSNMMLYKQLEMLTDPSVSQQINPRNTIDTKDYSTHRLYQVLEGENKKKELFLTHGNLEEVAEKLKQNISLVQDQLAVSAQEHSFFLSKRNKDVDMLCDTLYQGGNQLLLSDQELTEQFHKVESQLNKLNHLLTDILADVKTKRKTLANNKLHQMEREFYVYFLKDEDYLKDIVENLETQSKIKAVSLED
inactive: nilotinib 0.02 | [1] -0.027 | dasatinib -0.075 | [2] 0.008 | [3] 0.003 | quisinostat -0.059 | tipifarnib -0.045 | [4] 0.017 | [5] -0.015 | [6] -0.038 | [7] 0.007 | silmitasertib -0.009 | [8] 0.004 | entospletinib 0.007
active: vorinostat -0.618

HK1 isoform 2 (UniProt P19367)
inactive: nilotinib 0.011 | [1] 0 | dasatinib -0.026 | [2] -0.005 | [3] -0.008 | quisinostat -0.013 | tipifarnib 0.007 | [4] 0.008 | [5] -0.005 | [6] 0 | [7] 0.012 | silmitasertib 0.028 | [8] -0.002 | entospletinib 0.011
active: vorinostat -0.264

GSTZ1 (UniProt G3V4T6)
inactive: nilotinib 0.026 | [1] 0.009 | dasatinib -0.024 | [2] -0.016 | [3] 0.083 | quisinostat 0.016 | tipifarnib 0.014 | [4] 0.029 | [5] -0.012 | [6] -0.007 | [7] 0.088 | vorinostat 0.167 | silmitasertib -0.002 | [8] -0.015 | entospletinib -0.031

KBTBD2 (UniProt Q8IY47)
Sequence of UniProt Q8IY47 (Q8IY47 whole entry, looked up): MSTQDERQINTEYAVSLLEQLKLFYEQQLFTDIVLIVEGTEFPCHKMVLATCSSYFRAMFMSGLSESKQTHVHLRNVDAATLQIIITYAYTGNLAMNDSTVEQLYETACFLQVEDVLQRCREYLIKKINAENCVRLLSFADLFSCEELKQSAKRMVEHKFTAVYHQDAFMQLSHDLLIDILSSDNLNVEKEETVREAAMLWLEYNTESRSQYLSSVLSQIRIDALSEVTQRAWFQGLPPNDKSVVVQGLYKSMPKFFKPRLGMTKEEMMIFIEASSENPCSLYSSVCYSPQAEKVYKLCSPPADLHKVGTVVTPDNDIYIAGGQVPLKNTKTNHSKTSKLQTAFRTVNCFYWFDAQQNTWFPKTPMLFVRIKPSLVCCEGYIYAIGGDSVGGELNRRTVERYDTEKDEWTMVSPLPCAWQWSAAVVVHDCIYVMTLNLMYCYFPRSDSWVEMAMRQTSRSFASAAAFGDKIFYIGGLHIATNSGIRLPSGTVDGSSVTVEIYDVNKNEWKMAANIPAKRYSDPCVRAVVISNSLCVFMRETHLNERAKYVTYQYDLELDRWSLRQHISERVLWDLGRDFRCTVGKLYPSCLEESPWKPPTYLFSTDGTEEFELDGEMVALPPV
inactive: nilotinib 0.014 | [1] -0.005 | dasatinib 0.012 | [2] 0.006 | [3] 0.028 | quisinostat -0.178 | tipifarnib -0.018 | [4] 0.007 | [5] 0.009 | [6] -0.202 | [7] 0.047 | vorinostat 0.145 | silmitasertib -0.039 | [8] 0.038 | entospletinib 0.026

HEATR3 (UniProt Q7Z4Q2)
inactive: nilotinib 0.023 | [1] -0.021 | dasatinib -0.042 | [2] -0.031 | [3] 0.062 | quisinostat -0.078 | tipifarnib 0.019 | [4] 0.033 | [5] -0.015 | [6] 0.001 | [7] -0.03 | silmitasertib 0.013 | [8] -0.017 | entospletinib -0.006
active: vorinostat -0.5
